We go through 13 molecules from PubChem BioAssay (NCI).

Test systems include NCI-H23 lung; NCI-H226 lung; NCI-H322M lung; HOP-62 NSCLC; NCI-H460 lung; HOP-92 NSCLC; NCI-H522 lung; A549/ATCC NSCLC; 786-0 renal; COLO 205 colon.
Common to all, as to assay: NCI-60 one-dose screen, 48 h (100 = growth as untreated, 0 = no growth, -100 = all killed)
Holding throughout (conditions): 10 µM unless noted

The panel holds about 83,000 compounds, 20% with a hit somewhere; the sample as a whole holds those more often.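 For each line, cells grew in 96-well plates with the test compound present at a single concentration for 48 hours.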 Unmarked numbers belong to inactive results. Calls of active or inactive are those of the source. How the source made its calls: active means growth percent below 10; inactive means the rest.

In the case of `CCCCCCCCCCCCCCCCCCOc1cccc(CCOP(=O)(O)OCC[N+](C)(C)C)c1`, the growth in the experiment with NCI-H23 lung was 96.3%; with NCI-H226 lung, 95.3%; in the experiment with NCI-H322M lung, 105%; with HOP-62 NSCLC, 72.2%; in the experiment with NCI-H460 lung, 60.7%; in the experiment on HOP-92 NSCLC, 72.9%. For the same molecule, the growth in the experiment on NCI-H522 lung is 72%; with A549/ATCC NSCLC, 84.9%; with 786-0 renal, 91.2%; in the experiment with COLO 205 colon, 97.4%.

Turning to `COC1=CC(c2ccc[nH]2)=N/C1=C\c1[nH]c(C)c(C(=O)CCC(=O)Oc2ccc3c(c2)CCC2C3CC[C@]3(C)[C@@H](O)CC[C@@H]23)c1C` (stereo not given in full), the growth is 18.4% in the experiment with NCI-H23 lung; 15.5% with NCI-H226 lung; 42.7% in the experiment on NCI-H322M lung; 12.4% in the experiment with HOP-62 NSCLC; 1.58% (active) in the experiment on NCI-H460 lung; -45.2% (active) in the experiment on HOP-92 NSCLC. Besides, the growth is -58.9% (active) in the experiment with NCI-H522 lung, -10.9% (active) in the experiment with A549/ATCC NSCLC, -46.3% (active) with 786-0 renal and 31.5% in the experiment on COLO 205 colon.

Regarding `O=c1cc(C2NCCc3c2[nH]c2ccccc32)c2c(ccc3ccccc32)o1` (stereo not given), the growth in the experiment on NCI-H23 lung was 79.6%; in the experiment with NCI-H226 lung it was 77%; in the experiment with NCI-H322M lung, 62.7%; with HOP-62 NSCLC, 82.4%; in the experiment with NCI-H460 lung it was 48.1%; in the experiment with HOP-92 NSCLC it was 41%. In addition, the growth is 62.4% with NCI-H522 lung, 67.9% with A549/ATCC NSCLC, 59.1% with 786-0 renal and 65.3% in the experiment on COLO 205 colon.

`COc1ccc(C(=O)/C=C/c2ccc(/C=C/c3cc(OC)c(OC)c(OC)c3)cc2)cc1`: the growth with NCI-H23 lung is 43.5%; in the experiment with NCI-H226 lung it was 72.4%; in the experiment on NCI-H322M lung, 64.8%; in the experiment with HOP-62 NSCLC, 71%; in the experiment with NCI-H460 lung, 59.6%; in the experiment with HOP-92 NSCLC, 51.9%. Further, the growth with NCI-H522 lung is 5.55% (active); in the experiment on A549/ATCC NSCLC, 36.3%; with 786-0 renal, 67.7%; in the experiment on COLO 205 colon it was 68.1%.

For `CCC1CCc2nc3sc(C(=O)Nc4cccc(C)c4)c(N)c3cc2C1` (stereo not given), the growth in the experiment with NCI-H23 lung was 101%; with NCI-H226 lung it was 96%; with NCI-H322M lung, 94.8%; in the experiment on HOP-62 NSCLC, 87%; in the experiment on NCI-H460 lung it was 88.1%; in the experiment with HOP-92 NSCLC it was 55.2%. The growth in the experiment with NCI-H522 lung was 71.5%; in the experiment on A549/ATCC NSCLC, 77.3%; in the experiment on 786-0 renal, 94.9%; in the experiment with COLO 205 colon, 93%.

With `O=[N+]([O-])c1cc(S(=O)(=O)OCC2CO2)ccc1Cl` (stereo not given), the growth in the experiment with NCI-H23 lung was 96%; in the experiment on NCI-H226 lung, 110%; in the experiment with NCI-H322M lung, 82.2%; in the experiment on HOP-62 NSCLC, 111%; in the experiment with NCI-H460 lung, 109%; in the experiment on HOP-92 NSCLC, 125%. Moreover, the growth is 85.9% with NCI-H522 lung, 101% with A549/ATCC NSCLC, 106% in the experiment with 786-0 renal and 117% with COLO 205 colon.

As for `CCC(=O)Oc1ccc2c(c1)CC[C@@H]1[C@@H]2CC[C@]2(C)C[C@H](OC(=O)CC)C[C@@H]12`, the growth with NCI-H23 lung was 79.1%; in the experiment on NCI-H226 lung, 99.9%; in the experiment with NCI-H322M lung, 92.6%; with HOP-62 NSCLC, 64.1%; in the experiment with NCI-H460 lung, 62.6%; with HOP-92 NSCLC, 62.8%. Moreover, the growth is 32.1% in the experiment with NCI-H522 lung, 71.5% in the experiment on A549/ATCC NSCLC, 67.9% in the experiment on 786-0 renal and 118% with COLO 205 colon.

With `CCNC(=O)CCCCC(=O)c1c(C)[nH]c(/C=C2\N=C(c3ccc[nH]3)C=C2OC)c1C`, the growth in the experiment on NCI-H23 lung is 35%; with NCI-H226 lung, 65.7%; in the experiment on NCI-H322M lung it was 37.9%; in the experiment on HOP-62 NSCLC, 42.7%; in the experiment on NCI-H460 lung, -65.1% (active); in the experiment on HOP-92 NSCLC, -71.6% (active). In addition, the growth is -91.7% (active) with NCI-H522 lung, 9.45% (active) in the experiment on A549/ATCC NSCLC, -51.9% (active) in the experiment on 786-0 renal and 1.23% (active) with COLO 205 colon.

On to `C=CC(=O)N[C@H](/C=C/C(=O)OCC)Cc1ccc(-c2cc(Cl)cc(Cl)c2)cc1`, for which the growth in the experiment with NCI-H23 lung is 76.1%; in the experiment on NCI-H226 lung, 68.9%; in the experiment with NCI-H322M lung, 92.9%; with HOP-62 NSCLC, 88.4%; in the experiment on NCI-H460 lung it was 98.7%; in the experiment with HOP-92 NSCLC, 73.7%. The growth in the experiment with NCI-H522 lung is 51.1%; with A549/ATCC NSCLC it was 76.4%; in the experiment on 786-0 renal it was 96%; in the experiment on COLO 205 colon it was 95.8%.

Turning to `Cc1cccc(NC(=O)c2sc3nc4c(cc3c2N)CCC4)c1C`, the growth is 36% with NCI-H23 lung; 43.7% with NCI-H226 lung; 40.1% with NCI-H322M lung; 35.6% in the experiment with HOP-62 NSCLC; 10.8% in the experiment on NCI-H460 lung; 17.7% in the experiment on HOP-92 NSCLC. The growth is -16.5% (active) with NCI-H522 lung, 18.6% in the experiment on A549/ATCC NSCLC, 42.7% in the experiment with 786-0 renal and 6.68% (active) with COLO 205 colon.

As to `Nc1cc2c(cc1N)-c1cc(N)c(N)cc1C2`, the growth with NCI-H23 lung was 95%; with NCI-H226 lung, 98%; with NCI-H322M lung, 102%; in the experiment on HOP-62 NSCLC it was 95.5%; with NCI-H460 lung it was 105%; with HOP-92 NSCLC it was 86.7%. The growth in the experiment with NCI-H522 lung was 88.3%; with A549/ATCC NSCLC it was 97.9%; in the experiment on 786-0 renal, 100%; in the experiment on COLO 205 colon it was 116%.

Regarding `COc1ccc(C2=NN(c3ccc(S(N)(=O)=O)cc3)C(c3cn(-c4ccccc4)nc3-c3ccc(Cl)cc3)C2)cc1` (stereo not given), the growth with NCI-H23 lung is 93.9%; with NCI-H226 lung it was 101%; in the experiment with NCI-H322M lung, 94.4%; in the experiment on HOP-62 NSCLC it was 95.3%; in the experiment on NCI-H460 lung, 89%; in the experiment with HOP-92 NSCLC, 110%. Further, the growth is 71.1% in the experiment with NCI-H522 lung, 74.6% with A549/ATCC NSCLC, 105% in the experiment on 786-0 renal and 93.7% with COLO 205 colon.

As to `C#CCN1C(=O)/C(=c2\sc3n(c2=O)NC2C(N=3)N(CC)C(=O)N2CC)c2ccccc21` (stereo not given), the growth is 54.1% in the experiment with NCI-H23 lung; 87.4% in the experiment with NCI-H226 lung; 95.8% in the experiment with NCI-H322M lung; 80.9% in the experiment on HOP-62 NSCLC; 99.2% in the experiment on NCI-H460 lung; 76.4% with HOP-92 NSCLC. For the same molecule, the growth is 52.4% in the experiment on NCI-H522 lung, 85.6% in the experiment with A549/ATCC NSCLC, 61.2% with 786-0 renal and 37.1% in the experiment with COLO 205 colon.
